GALK inh: galactokinase (human) inhibition. Potency, µM (doses to about 57.5 µM), most hits filed as inhibitors. hit rate 0.007% among 270,000. P51570. AID 1868. Purified GALK, Kinase-Glo residual ATP luminescence
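The enzyme phosphorylates galactose (100 uM) using ATP (35 uM); inhibition is detected as higher residual ATP, quantified by bioluminescence after 1 h reaction at room temperature, pH 8.0.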
TrxR1 substrate: rat thioredoxin reductase 1 substrate activity | hit rate 0.01% among 390,000 | purified TrxR1 substrate turnover, NADPH consumption readout | AID 588456 | Potency, µM (doses to about 114 µM); note: nearly all actives have a fitted effect of over 50% in size
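Rat TrxR1, dispensed at 90 nM, was prereduced with 400 uM NADPH (final) for 5 min at ~22 deg C, then incubated with compound 15 min before 400 uM selenite. A first-read NADPH fluorescence drop versus no-compound background flagged substrates.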
PI4K2A block: PI4K2A (human) kinase inhibition; activity change, negative = inhibition, % at 76.9 µM; hit rate 0.13% among 420,000; purified PI4K2A, ADP-Glo luminescence, 1 h; stronger effect = lower value; in the data active = activity change below about -50%; inconclusive = mostly about -30% to -49%
Target sequence (Q9BTU6 whole entry, looked up): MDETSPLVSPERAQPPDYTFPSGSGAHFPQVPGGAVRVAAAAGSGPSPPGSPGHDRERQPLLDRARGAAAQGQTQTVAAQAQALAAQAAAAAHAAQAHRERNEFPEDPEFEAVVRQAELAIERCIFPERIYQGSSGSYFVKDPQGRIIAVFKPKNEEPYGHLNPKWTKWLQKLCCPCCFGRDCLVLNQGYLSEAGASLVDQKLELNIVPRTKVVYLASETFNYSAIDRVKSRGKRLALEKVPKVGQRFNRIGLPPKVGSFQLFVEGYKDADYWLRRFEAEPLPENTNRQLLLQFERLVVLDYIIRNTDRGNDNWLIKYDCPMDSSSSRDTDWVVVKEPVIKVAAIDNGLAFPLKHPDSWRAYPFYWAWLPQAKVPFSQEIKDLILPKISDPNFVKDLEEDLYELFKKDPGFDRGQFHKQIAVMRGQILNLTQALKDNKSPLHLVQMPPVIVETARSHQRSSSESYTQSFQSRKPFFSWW
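In this quantitative HTS, ADP production by PI4K2A was quantified luminescently after 1 h at ambient temperature; 100 microM adenosine served as plate-quality control.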
Coupling enz: counter-screen for Giardia aldolase inhibitors: coupling enzyme system; coupling enzyme system counterscreen, AmpLite Red fluorescence; activity change, negative = inhibition, % at 58.2 µM, hits read low; hit rate 0.67% among 290,000; in the data active = activity change below about -30%
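Counterscreen lacking aldolase: glyceraldehyde-3-phosphate coupling-enzyme reagent preincubated 10 min at RT with compound (at 57.5 uM final), then substrate/coupling system with AmpLite Red added; fluorescence read at 525/598 nm after 20 min RT.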
rTrxR1 inhibitor: inhibitors of rat thioredoxin reductase 1; O89049; recombinant rTrxR1, NADPH fluorescence consumption, selenite substrate; Potency, µM (top dose mostly 114 µM), most hits filed as inhibitors; hit rate 1% among 390,000; note: nearly all actives have a fitted effect of over 65% in size
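Rat TrxR1 (90 nM in the dispensed reagent) was pre-reduced with 400 uM NADPH for 5 min at room temperature, then incubated with compound for 15 min. After 400 uM selenite was added, NADPH fluorescence (Ex 340/Em 450 nm) was followed for 8 min.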
Giardia kill: kills Giardia lamblia | hit rate 0.15% among 340,000 | activity change, % at 7.66 µM, hits read low | Giardia lamblia trophozoite viability; in the data active = activity change below about -80%; inconclusive = between about -30% and that limit;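 note: parasites exposed to compound for two days anaerobically before the ATP read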
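Anaerobic 48 hrs incubation at 37 deg C of 100 trophozoites/well with test compounds; ATPLite 1-Step luminescence, 15-30 min RT, reports cellular ATP as viability.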
A number is an active result; - = inactive; ? = inconclusive; . = not tested or not shown; [ ] = remark or other dose. Hits are enriched below; roughly 1.5% of the tested compounds scored in any of these assays. Unless noted, calls come from the whole dose curve; as a rule, active = well fitted curve in the direction sought with a large enough effect; inconclusive = small, poorly fitted or top-dose-only effect, or another doubt; inactive = no such curve, though single readings can be large; an effect the other way counts as inactive or inconclusive.

SMILES | GALK inh | TrxR1 substrate | PI4K2A block | Coupling enz | rTrxR1 inhibitor | Giardia kill
CC(C)Cn1nnnc1S(=O)(=O)Cc1cccc(C#N)c1 | . | . | . | - | . | .
CCC(=O)Nc1ccc(C2C(=O)c3ccccc3C2=O)cc1 | - | - | - | - | - | -82
O=S(=O)(CCN1CCN(C(c2ccccc2)c2ccccc2)CC1)C(F)(F)F | - | - | - | - | 1.6µM | -
COc1cc2c(NC3CCN(C)CC3)nc(N3CCCN(C)CC3)nc2cc1OCCCN1CCCC1 | . | - | . | . | 50µM | .
O=C1NN(c2ccccc2)C(=O)/C1=C\c1ccccc1 | - | - | - | - | 28µM | -
O=C(CSc1nccn1-c1ccc(Cl)cc1)Nc1cccc2ccccc12 | . | - | - | . | - | .
CCC(=O)Nc1ccc(-c2nnc(SCc3ccccc3)n2C)cc1 | . | - | . | . | - | .
CCOC(=O)C(O)c1ccccc1 (centres undefined) | . | . | - | . | . | .
Clc1ccc(-c2csc3ncnc(Sc4nnnn4C4CC4)c23)cc1 | . | -[0.0914 µM] | . | . | - | .
COc1ccc(C(=S)NCS(=O)(=O)c2ccc(C)cc2)cc1 | - | - | - | - | 4µM | -
c1csc(C2Nc3cccc4cccc(c34)N2)c1 | - | - | ? | - | ? | -
CCOc1ccc(C(=O)Nc2cc(C)ccn2)cc1 | - | - | -72 | - | - | -88
CC(C)(C)c1ccc(C(=O)CCCCl)cc1 | . | . | - | . | . | .
CCSc1nnc(NC(=O)C2Cc3ccccc3CN2C(=O)c2ccco2)s1 (centres undefined) | - | - | - | - | 32µM | -
Cc1occc1C(=O)NCc1cccc(CNC(=O)c2ccoc2C)c1 | - | - | ? | - | 8.91µM | -
N#CC(C#N)=C1C(=O)N(CCN2CCCCC2)c2ccccc21 | - | - | - | - | - | -
CCOC(=O)C1(Cc2ccccc2)CCN(Cc2cccc(C#N)c2)CC1 | . | . | - | . | . | .
O=C(NC(=S)Nc1cccnc1)c1cccc(Br)c1 | - | - | - | - | 56.2µM | -
C=CCN1C(=O)c2ccc(C(=O)N(C)Cc3ccc(C)o3)cc2C1=O | . | - | - | . | ? | -
CCSc1ncc(Cl)c(C(=O)N(Cc2ccccc2)Cc2ccco2)n1 | . | - | - | . | - | .
CC1(C)Cc2c(c(-c3ccco3)nc3sc4c(NCCCO)ncnc4c23)CO1 | . | - | - | - | 7.9µM | -
O=c1[nH]c(SCc2ccccc2)ncc1S(=O)(=O)c1ccccc1 | . | - | . | . | - | -
Nc1c(C(=O)O)ccc2c1C(=O)c1ccccc1C2=O | - | - | - | - | - | -
CCc1ccc(-c2nc(CS(=O)CC(=O)NC3CC3)c(C)o2)cc1 (centres undefined) | - | - | - | - | 16µM | -
CC(C)N(C(=O)N1CCC(c2nc(-c3ccncc3)no2)CC1)C(C)C | - | - | -72 | - | - | -
SMILES | GALK inh | TrxR1 substrate | PI4K2A block | Coupling enz | rTrxR1 inhibitor | Giardia kill
S=c1sc2c(Cl)ncnc2n1-c1ccccc1 | - | - | - | - | 16µM | -
Cc1c(CCCl)c(Cl)n2c(nc3ccccc32)c1C#N | . | - | - | . | 2.2µM | -
Cc1ccc(-c2[nH][nH]c(=O)c(=O)c2N=Nc2ccccc2)cc1 | . | - | - | - | - | -92.5
O=[N+]([O-])c1cc(-c2ncccn2)c([N+](=O)[O-])s1 | . | - | - | -84 | 2µM | -
N#CC(C#N)=Cc1ccc(NC(=O)c2ccc(Br)cc2)cc1 | - | - | - | - | 13µM | -
CC(C)(C)n1ncc2c(=O)n(Cc3ccc(Cl)c(C(F)(F)F)c3)cnc21 | . | - | . | . | - | .
CN(C)c1ccc(/C=C/c2ncnc3ccccc23)cc1 | . | - | . | . | - | .
COc1cc(C(Nc2ccccn2)c2ccc3ccc(C)nc3c2O)cc(OC)c1O (centres undefined) | - | - | - | - | 1.26µM | -
CC1=NN(c2ccccc2)C(=O)/C1=C\c1ccc(Oc2ccc([N+](=O)[O-])cc2[N+](=O)[O-])cc1 | - | - | ? | - | 4µM | -
CCN(CC)c1ccc(/C=C/C2=C3C=CC=CC3NC=C2)cc1 (centres undefined) | . | - | . | . | - | .
CCOC(=O)c1c(-c2ccc(C)o2)csc1NC(=O)CN1CCN(CC)CC1 | - | - | - | - | 4.47µM | -
CCOC(=O)c1ccc(NC(=O)c2nc(S(=O)(=O)Cc3ccccc3)ncc2Cl)cc1 | - | - | - | . | 6.3µM | -
CCc1ccc(NC(=O)c2nc(S(=O)(=O)Cc3ccccc3)ncc2Cl)cc1 | - | . | . | - | . | .
COc1ccc2[nH]c3c4c(ccc3c2c1)C(=O)C=CC4=O | - | - | - | -38 | 50µM | -
O=C(CC(Nc1ccccc1Cl)C(=O)OCC(=O)c1cccs1)c1ccccc1 (centres undefined) | - | - | - | - | 13µM | -
Clc1ccc[n+](CCCCC[n+]2cccc(Cl)c2)c1 | . | - | . | . | ? | .
Cc1ccc(CNC(=O)CSc2c3c(nc4cc(Cl)ccc24)CCCC3)o1 | - | - | - | - | 14µM | -
O=C(CC(Nc1ccc(Cl)cc1Cl)C(=O)O)c1ccccc1 (centres undefined) | - | - | - | - | 25µM | -
CCOc1ccc(/C=C/c2cc[n+](C)c3ccccc23)cc1OCC | . | - | . | . | - | .
COC(=O)CCC(=O)OC1(C)C(=O)C2=CN(CCc3ccccn3)C(c3ccc(OC)cc3)=CC2=C(Br)C1=O (centres undefined) | . | - | - | - | - | -
O=C(Nc1ccc(N2CCOCC2)c2nonc12)C1CCCC1 | - | - | ? | -41.2 | - | -
COc1ccc(CCN2CC(C(=O)N(C)Cc3ccc(C)o3)CCC2=O)cc1 (centres undefined) | - | - | - | - | 50µM | -
CC1(C)CC(=O)C(C(c2ccc(F)cc2)C2C(=O)CC(C)(C)CC2=O)C(=O)C1 | - | - | - | - | - | -
CC(C)OC(=O)c1nn2c(C(F)(F)F)cc(-c3ccc(Br)o3)nc2c1Br | - | - | - | - | 25µM | -
O=C(c1ccccc1)n1nnc2ccccc21 | - | - | - | - | 5µM | -
SMILES | GALK inh | TrxR1 substrate | PI4K2A block | Coupling enz | rTrxR1 inhibitor | Giardia kill
COc1ccc(-c2ccccc2)c2oc(-c3ccco3)cc(=O)c12 | . | - | - | . | 32µM | -
c1ccc(C2Nc3cccc4cccc(c34)N2)cc1 | - | - | - | - | ? | -
O=S(=O)(c1ccc(Cl)cc1)c1nc(-c2cccs2)oc1SCc1ccccc1F | . | -[2.29 µM] | - | . | - | .
CCCCC[C@H](O)/C=C/[C@H]1OC(O)C[C@H](O)[C@@H]1C/C=C\CCCC(=O)O (some centres undefined) | . | . | . | - | . | .
CCCCCCCCN1[C@@H](CC(C)=O)c2ccc(/C=C/C(C)=O)cc2S1(=O)=O | . | - | . | . | ? | .
CN(C)c1ccc(CNC(=O)CN2C(=O)CCn3nc(-c4cn(C)c5ccccc45)cc32)cc1 | . | - | - | . | - | .
Cc1ccc(Cn2cc(COC(=O)NCC(C)C)nn2)cc1 | . | . | - | . | . | .
CC(C)OC(=O)c1nn2c(C(F)(F)F)cc(-c3ccco3)nc2c1Cl | - | - | - | - | -[11.4 µM] | -

Source: PubChem
